Several values for one entry are separate records, joined by “and”; a condition that tells them apart may be missing. Equal values may be shown once. Inconclusive results are not listed. Activity calls are given as the source filed them. Unless noted, calls come from the whole dose curve; as a rule, active = well fitted curve in the direction sought with a large enough effect; inconclusive = small, poorly fitted or top-dose-only effect, or another doubt; inactive = no such curve, though single readings can be large; an effect the other way counts as inactive or inconclusive.

For experiment [1], the target named is Glutathione peroxidase 1 (Homo sapiens) (UniProt P07203). Kind of experiment: Primary qHTS Assay for Inhibitors of Recombinant Selenoprotein Glutathione Peroxidase 1 (GPX1) (AID 1845191). Note: nearly all actives have a fitted effect of over 65% in size. Summed up: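 10 nM GPX1 + cpd, 30 min RT; start w/ 1 mM GSH, 0.5 mM cumene hydroperoxide, 0.5 mM NADPH, 100 nM GR, 0.01% BSA; buffer 50 mM Tris-HCl pH 7.5, 2 mM EDTA, 150 mM NaCl; Fl 340/450, 0 & 15 min.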
A general note: Quantitative high-throughput screening tests each substance at several concentrations.

Experiment [2] in a line: qHTS drug screen for cell cycle checkpoint inhibitors in PARPi-resistant BRCA-mutant ovarian cancer cell lines. (AID 1963452; calls by dose curve). The settings on record: PEO1/OlaR viability, CellTiter-Glo luminescence, 96 h, stronger effect = lower value. The procedure, abridged: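 PEO1, PEO4 and PEO1/OlaR ovarian cancer cells, 600 per well, exposed 96 h at 37C to a dilution series. Viability read by CellTiter-Glo luminescence, normalized to DMSO and empty wells; activity summarized as Z-AUC.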

Experiment [3] is described as follows: HepG2 viability counterscreen (readout 2: ATP content) against the NCATS DSHEA and TCM libraries (AID 1794840).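 Note: HepG2 cells exposed to substances for about 24 h; 0% is about no effect.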 Summed up: (§1)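 1,000 HepG2 cells/well, 4 h attach; compounds ~24 h, 37C/5% CO2. Readout 1: GF-AFC 25 uM final, 30 min, fluorescence 380/510 nm. Readout 2: CellTiter-Glo, 30 min RT, luminescence.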
Experiment [4] can be described thus: HepG2 viability counterscreen (readout 1: protease activity) against the NCATS DSHEA and TCM libraries (AID 1794841).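 Note: cells exposed to compounds for about 24 h before the protease read; 0% is about no effect.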 Summed up: as §1
(Counterscreens check selectivity or assay interference.)

Experiment [5] concerns the target Cytochrome P450 3A4 (Homo sapiens) (UniProt P08684). The experiment is described as follows: qHTS for inhibitors of CYP3A4 against the NCATS DSHEA and TCM libraries (AID 1919971). Note: potency is the fitted concentration of half-maximal effect. Summed up:
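Luminescent P450-Glo format: compounds preincubated 15 min with enzyme and luciferin substrate, reaction run 30-45 min after NADPH regeneration solution. Intraplate controls: ketoconazole for CYP3A4 and CYP2C19, sulfaphenazole for CYP2C9.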

Experiment [6] can be described thus: KB-3-1 P-gp reporter qHTS against the NCATS DSHEA and TCM libraries (AID 1919975). Note: 0% is about no effect. Summed up: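 CellTiter-Glo luminescence viability readout; KB-3-1 parental cells, 500/well, attached ~4 h, then compound for ~72 h, 37C, 5% CO2. Bortezomib intraplate control.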
For experiment [7], the target named is Cytochrome P450 1A2 (Homo sapiens) (UniProt P05177). Kind of experiment: qHTS for inhibitors of CYPIA2 against the NCATS DSHEA and TCM libraries (AID 1919976). Note: potency is the fitted concentration of half-maximal effect. The procedure, abridged: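 Human CYP1A2 with pro-luciferin substrate (typically 100 mM KPO4), 15 min preincubation with compound, then 1x NADPH regeneration for 30-45 min at room temperature in the dark. Luciferin quantified by luciferase luminescence; furafylline intraplate control.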

The nature of experiment [8]: qHTS Counterscreen for compound interference against the NCATS DSHEA and TCM libraries (AID 1919978).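 Note: compounds preincubated with 1 µM D-luciferin or buffer before detection reagent; % of control where 0% means no effect.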 Particulars: firefly luciferase detection reagent interference, luminescence. Summed up: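 Luminescence counterscreen for detection-kit interference: compounds at 19.5 nM–39.8 uM final, 15 min RT with 1 uM D-luciferin or buffer only; detection reagent added, 30 min RT, then read.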

A short description of experiment [9]: Dual reporter qHTS for agonist of Pregnane X Receptor (hPXR) against the NCATS DSHEA and TCM libraries: Fluorescence readout (AID 1920058). Note: 0% is about no effect. The procedure, abridged:
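hPXR-Luc HepG2 cells, 2000/well in charcoal-stripped serum, attached 5 h, dosed for ~24 h at 37 °C. Fluorescence read is CellTiter-Fluor viability (Ex/Em 405/540 nm); rifampicin positive, tetraoctyl ammonium bromide (92 µM) cytotoxicity controls.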

The nature of experiment [10]: qHTS for differential inhibitors of proliferation of Plasmodium falciparum line 3D7 (AID 1876). Note: potency is the fitted concentration of half-maximal effect.
The nature of experiment [11]: qHTS for differential inhibitors of proliferation of Plasmodium falciparum line W2 (AID 1883).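 Note: potency is the fitted concentration of half-maximal effect; parasites grown with compound for 72 h before lysis and staining.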 Particulars: Potency: Plasmodium falciparum W2 proliferation inhibition.
Experiment [12] in a line: qHTS for differential inhibitors of proliferation of Plasmodium falciparum line HB3 (AID 1886).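 Note: potency is the fitted concentration of half-maximal effect; parasites grown with compound for 72 h before SYBR Green readout.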 The settings on record: Potency: Plasmodium falciparum HB3 proliferation inhibition.
Experiment [13] concerns the target Cytochrome P450 3A4 (Homo sapiens) (UniProt P08684). The experiment is described as follows: qHTS Assay for Activators of Cytochrome P450 3A4 (AID 885). Note: nearly all actives have a fitted effect of over 65% in size. Summed up:
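Signal was normalized against complete inhibition by 57 uM ketoconazole. The reaction used 20nM CYP3A4 with 25uM Luciferin-PPXE, 10-min compound preincubation and a 60-min NADPH-supported step at RT.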

Experiment [14] is described as follows: qHTS assay for small molecule disruptors of the mitochondrial membrane potential - 1 hr assay (AID 651754; calls by dose curve; note: % is set by controls: 0 for no effect and ±100 for the full control effect; nearly all actives have a fitted effect of over 35% in size). Summed up:
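HepG2 cells, attached overnight, were exposed to compound for 1 hr at 37C, then stained 30 min with a potentiometric dye. Ratio of red aggregate (590nm) to green monomer (535nm) fluorescence reports membrane potential; collapse shifts signal toward green.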

The target in experiment [15] is Estrogen receptor (Homo sapiens) (UniProt P03372). Kind of experiment: qHTS assay for small molecule agonists of estrogen receptor alpha signaling (AID 588514; calls by dose curve;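 note: 0% = vehicle only and 100% = reference agonist; nearly all actives have a fitted effect of over 70% in size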). Summed up: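 ER-alpha-UAS-bla GripTite HEK293 cells, 5000/well in 2% charcoal/dextran-stripped FBS medium, treated with compound titrations 18 h at 37 C. CCF4 beta-lactamase read by fluorescence after 2 h RT; normalised to 20 nM 17-beta-estradiol (100%) and DMSO (0%), Hill fit for EC50 and efficacy.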

Experiment [16] is described as follows: qHTS assay to identify small molecules that stimulate interleukin-8 (IL-8) secretion (AID 651758; active = well fitted activation curve with a large enough effect in the signal ratio; the % refers to the signal ratio; note: 0% is about no effect). The procedure, abridged: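 Secreted IL-8 measured by TR-FRET sandwich (cryptate and XL665 antibodies) from THP-1 cells exposed to compound overnight (16 hrs, 37 C).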
Experiment [17] can be described thus: qHTS assay for small molecule activators of the nuclear factor-kappa B (NF-kB) signaling pathway (AID 651749; active = well fitted activation curve with a large enough effect in the signal ratio; the % refers to the signal ratio; note: series mostly up to about 77 µM; % of control where 0% means no effect). The settings on record: NF-kB-bla ME-180 cells, beta-lactamase FRET ratio, 16 h; activation: stronger effect = higher value. The procedure, abridged: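 Readout: beta-lactamase reporter driven by an NF-kB response element, detected fluorescently as loss of FRET. Cells were the ME-180 line, treated 16 hr at 37C with pin-transferred compound.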

Experiment [18] addresses Androgen receptor (Homo sapiens) (UniProt P10275). Kind of experiment: qHTS assay for small molecule agonists of androgen receptor signaling (AID 588515; active = well fitted curve in the direction sought with a large enough effect in the signal ratio, with a control signal flat; the % refers to the signal ratio; note: % is set by controls: 0 for no effect and ±100 for the full control effect). Particulars: AR-UAS-bla HEK293, beta-lactamase ratio, agonist 16 h; stronger effect = higher value. Summed up: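 EC50 and efficacy came from Hill fits of titrations (up to 92 uM) normalized to 30 nM R1881 as 100% and DMSO as 0%. Compound exposure was 16 h at 37 C on AR-UAS-bla HEK293 cells, with a 405/460/530 nm CCF4 fluorescence read.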

For experiment [19] the target is unchanged. The experiment is described as follows: qHTS assay for small molecule antagonists of androgen receptor signaling (AID 588516; active = well fitted curve in the direction sought with a large enough effect in the signal ratio, with a control signal flat, not every such curve was filed as active; the % refers to the signal ratio; note: % is set by controls: 0 for no effect and ±100 for the full control effect). Summed up: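 HEK293 AR-UAS-bla cells, 10% dialyzed FBS medium; cpd titration + R1881 10 nM final, 16 h 37 C; CCF4 2 h RT; FRET ratio; IC50/efficacy via Hill fit.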
For experiment [20], the target named is Nuclear receptor ROR-gamma (Homo sapiens) (UniProt P51449). Kind of experiment: qHTS assay for small molecule antagonists of the retinoid-related orphan receptor gamma (ROR-gamma) signaling pathway (AID 651802).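 Note: luciferase reporter luminescence driven by ROR response element; series mostly up to about 92 µM; % is set by controls: 0 for no effect and ±100 for the full control effect; nearly all actives have a fitted effect of over 60% in size.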 Summed up:
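CHO cells with TET-inducible ROR-gamma and RORE-luciferase reporter, dosed then doxycycline-induced. After 16 h at 37C, One-Glo luminescence read; decreased signal indicates antagonism.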

Sequence of Androgen receptor (Homo sapiens) (P10275 whole entry, looked up): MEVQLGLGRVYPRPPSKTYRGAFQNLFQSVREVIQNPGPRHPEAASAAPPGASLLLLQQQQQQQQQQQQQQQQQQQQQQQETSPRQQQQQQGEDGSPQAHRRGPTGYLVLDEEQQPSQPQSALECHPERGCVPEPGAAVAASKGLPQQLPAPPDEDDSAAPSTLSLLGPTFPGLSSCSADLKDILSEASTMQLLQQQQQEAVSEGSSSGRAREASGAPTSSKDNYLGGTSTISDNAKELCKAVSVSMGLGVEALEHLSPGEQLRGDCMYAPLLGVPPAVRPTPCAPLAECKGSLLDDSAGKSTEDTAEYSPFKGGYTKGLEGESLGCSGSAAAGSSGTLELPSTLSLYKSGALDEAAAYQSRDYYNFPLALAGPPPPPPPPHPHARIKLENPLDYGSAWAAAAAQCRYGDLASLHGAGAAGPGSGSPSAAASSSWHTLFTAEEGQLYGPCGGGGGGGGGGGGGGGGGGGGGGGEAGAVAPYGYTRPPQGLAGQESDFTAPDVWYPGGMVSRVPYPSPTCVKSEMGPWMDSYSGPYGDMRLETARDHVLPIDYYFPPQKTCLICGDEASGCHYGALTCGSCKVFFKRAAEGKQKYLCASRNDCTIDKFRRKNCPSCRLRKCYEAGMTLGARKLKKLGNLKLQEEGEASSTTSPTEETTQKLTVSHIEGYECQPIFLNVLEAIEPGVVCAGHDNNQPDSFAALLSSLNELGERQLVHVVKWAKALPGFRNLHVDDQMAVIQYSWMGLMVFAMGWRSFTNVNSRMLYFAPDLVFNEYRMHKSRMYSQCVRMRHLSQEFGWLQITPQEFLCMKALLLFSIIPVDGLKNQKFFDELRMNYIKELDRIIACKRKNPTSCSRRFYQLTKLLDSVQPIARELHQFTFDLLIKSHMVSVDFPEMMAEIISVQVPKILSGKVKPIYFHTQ
Sequence of Estrogen receptor (Homo sapiens) (P03372 whole entry, looked up): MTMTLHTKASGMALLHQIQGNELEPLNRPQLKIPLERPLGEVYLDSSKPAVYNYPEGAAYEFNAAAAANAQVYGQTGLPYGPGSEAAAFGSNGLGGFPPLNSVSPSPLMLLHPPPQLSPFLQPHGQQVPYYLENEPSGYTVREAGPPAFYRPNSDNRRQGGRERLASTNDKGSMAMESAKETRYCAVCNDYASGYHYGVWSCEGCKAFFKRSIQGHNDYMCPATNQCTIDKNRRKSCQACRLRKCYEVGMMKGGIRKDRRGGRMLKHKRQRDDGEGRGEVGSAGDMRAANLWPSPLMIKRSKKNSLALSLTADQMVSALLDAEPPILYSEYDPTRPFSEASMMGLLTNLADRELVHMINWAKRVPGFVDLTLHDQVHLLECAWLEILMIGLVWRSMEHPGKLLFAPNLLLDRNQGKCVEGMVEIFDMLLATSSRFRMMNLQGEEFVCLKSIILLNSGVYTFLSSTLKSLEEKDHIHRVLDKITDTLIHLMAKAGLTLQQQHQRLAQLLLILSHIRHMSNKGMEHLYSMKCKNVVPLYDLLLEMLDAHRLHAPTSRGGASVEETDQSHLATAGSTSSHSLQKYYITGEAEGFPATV
Sequence of Nuclear receptor ROR-gamma (Homo sapiens) (P51449 whole entry, looked up): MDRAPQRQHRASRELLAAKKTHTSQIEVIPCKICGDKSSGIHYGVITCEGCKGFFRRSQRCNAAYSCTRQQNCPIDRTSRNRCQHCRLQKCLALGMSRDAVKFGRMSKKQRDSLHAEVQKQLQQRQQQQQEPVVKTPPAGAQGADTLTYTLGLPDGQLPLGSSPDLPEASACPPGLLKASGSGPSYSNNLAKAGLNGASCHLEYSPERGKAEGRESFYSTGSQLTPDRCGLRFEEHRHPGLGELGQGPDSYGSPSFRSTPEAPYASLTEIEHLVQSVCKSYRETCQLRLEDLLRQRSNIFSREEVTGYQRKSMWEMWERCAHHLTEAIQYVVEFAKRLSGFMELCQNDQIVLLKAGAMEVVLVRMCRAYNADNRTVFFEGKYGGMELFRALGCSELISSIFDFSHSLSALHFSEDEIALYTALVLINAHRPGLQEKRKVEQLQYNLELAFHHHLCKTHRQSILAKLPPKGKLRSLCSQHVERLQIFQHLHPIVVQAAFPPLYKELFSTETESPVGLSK
Sequence of Cytochrome P450 3A4 (Homo sapiens) (P08684 whole entry, looked up): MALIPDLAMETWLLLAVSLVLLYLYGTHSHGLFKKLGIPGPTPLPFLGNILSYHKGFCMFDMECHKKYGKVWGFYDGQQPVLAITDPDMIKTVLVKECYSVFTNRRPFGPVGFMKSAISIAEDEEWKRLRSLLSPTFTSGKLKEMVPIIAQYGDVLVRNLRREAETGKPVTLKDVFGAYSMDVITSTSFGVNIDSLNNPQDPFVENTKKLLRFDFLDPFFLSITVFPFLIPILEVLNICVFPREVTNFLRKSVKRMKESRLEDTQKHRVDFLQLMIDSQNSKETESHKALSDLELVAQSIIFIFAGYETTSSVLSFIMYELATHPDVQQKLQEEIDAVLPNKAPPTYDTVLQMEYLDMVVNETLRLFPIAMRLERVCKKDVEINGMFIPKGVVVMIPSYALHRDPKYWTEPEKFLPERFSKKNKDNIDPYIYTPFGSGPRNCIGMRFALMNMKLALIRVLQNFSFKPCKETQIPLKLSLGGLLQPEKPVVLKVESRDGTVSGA
Sequence of Glutathione peroxidase 1 (Homo sapiens) (P07203 whole entry, looked up): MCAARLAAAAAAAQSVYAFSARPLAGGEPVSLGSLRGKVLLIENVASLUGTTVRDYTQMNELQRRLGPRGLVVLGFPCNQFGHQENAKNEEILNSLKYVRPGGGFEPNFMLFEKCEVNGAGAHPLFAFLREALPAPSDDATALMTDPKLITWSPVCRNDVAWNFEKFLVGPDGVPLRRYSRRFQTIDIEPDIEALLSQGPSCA
Sequence of Cytochrome P450 1A2 (Homo sapiens) (P05177 whole entry, looked up): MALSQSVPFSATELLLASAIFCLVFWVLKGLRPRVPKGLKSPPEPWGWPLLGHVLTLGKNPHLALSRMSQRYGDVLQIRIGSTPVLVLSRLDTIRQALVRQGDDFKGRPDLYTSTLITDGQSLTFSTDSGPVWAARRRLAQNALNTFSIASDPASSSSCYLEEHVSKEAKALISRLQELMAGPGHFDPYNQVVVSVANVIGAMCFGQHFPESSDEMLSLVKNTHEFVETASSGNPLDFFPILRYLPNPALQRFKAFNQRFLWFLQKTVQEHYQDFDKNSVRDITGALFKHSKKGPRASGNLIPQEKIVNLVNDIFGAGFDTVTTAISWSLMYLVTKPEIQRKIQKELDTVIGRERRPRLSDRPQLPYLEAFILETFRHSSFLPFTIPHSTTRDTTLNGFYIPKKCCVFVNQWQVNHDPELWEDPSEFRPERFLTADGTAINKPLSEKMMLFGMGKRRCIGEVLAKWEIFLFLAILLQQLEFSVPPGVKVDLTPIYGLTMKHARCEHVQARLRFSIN

Take `C=CCN1CC[C@]2(C)c3cc(O)ccc3CC1[C@@H]2C`: the Potency entry in [1] is “inactive”.
For `CN1[C@@H]2CC(O)C[C@H]1[C@@H]1O[C@@H]12` (some centres not stated), the Potency result in [1] was “inactive”. For the same compound, the values for the Z-AUC in [2], in experiment [2] (measured here: PEO1 parental Z-AUC) and in experiment [2] (measured here: PEO4 Z-AUC) were 0.552 (inactive), 0.772 and 1.01, respectively.
As for `O=S(=O)(O)O`, the compound was called inactive in experiment [3], in experiment [4], in [6] and in [9]. In addition, the Potency entry in experiment [5] was “inactive”. Moreover, the Potency in experiment [7] was 35.5 µM (active). In [8], the max response was -1.96% (inactive).
Regarding `CN1C[C@H](C(=O)N[C@]2(C)O[C@@]3(O)C4CCCN4C(=O)[C@H](Cc4ccccc4)N3C2=O)C[C@@H]2c3cccc4[nH]cc(c34)C[C@H]21` (some centres not stated), the Potency in experiment [10] was 2 µM (active); in experiment [11], 1.41 µM (active); in [12], 0.891 µM (active).
`O=C(O)c1ccnc2cc(C(OCCN3CCC(F)(F)CC3)c3ccccc3Cl)[nH]c12` (configuration not stated): the Potency result in experiment [1] is “inactive”.
For `CC(=O)C1=C(O)[C@@H]2[C@H]3c4c[nH]c5cccc(c45)C[C@H]3C(C)(C)N2C1=O`, the Potency result in experiment [1] is “inactive”.
`Cc1ccc(-n2nccn2)c(C(=O)N2CCN(c3nc4cc(Cl)ccc4o3)CC[C@H]2C)c1`: in experiment [1], the Potency result was “inactive”.
Regarding `CC(=O)O[C@H]1C[C@@H]2CCC3C(CC[C@@]4(C)[C@H]3C[C@H]([N+]3(C)CCCCC3)[C@@H]4OC(C)=O)[C@@]2(C)C[C@@H]1[N+]1(C)CCCCC1` (some centres not stated), the Potency in experiment [10] is 11.2 µM (active).
`COC1=CC(=O)O[C@@H](/C=C/c2ccc3c(c2)OCO3)C1`: the Potency result in experiment [13] and in [14] was “inactive” each time. The result in experiment [3], in [4], in experiment [6] and in experiment [9] was inactive. The Potency in experiment [5] was 14.1 µM (active); in experiment [7] it was 11.2 µM (active). Moreover, in [8], the max response was 0.0511% (inactive).
With `S=C(S)N1CCCC1`, in experiment [13], the Potency result was “inactive”. The figures for the Potency in [10], in [11] and in experiment [12] were 3.16 µM (active), 11.2 µM (active) and 2.51 µM (active), respectively.
Take `CCCCOC(=O)c1ccnc2cc(C(OCCN3CCCCC3)c3ccccc3C)sc12` (configuration not stated): in experiment [1], the Potency result is “inactive”.
For the compound `O=C=NC1CCCCC1`, the Potency result in experiment [15], in experiment [14] and in [16] was “inactive” each time.
As to `COc1cc(OC)c(/C=C2/C(=O)Nc3ccccc32)c(OC)c1`, the Potency result in experiment [13] was “inactive”. Also, the Potency was 12.6 µM (active) in experiment [11] and 11.2 µM (active) in [12].
For the compound `C=CC1CC=CCC1` (configuration not stated), the Potency result in [15] and in experiment [14] was “inactive” throughout. For the same compound, the activation in experiment [17] is 0.91% (inactive) and -0.814% (inactive).
Take `C=CC(N)=O`: the activation in experiment [17] is -0.549% (inactive) and 0.0148% (inactive) and 0.73% (inactive). Besides, the Potency entry in [14] and in experiment [16] was “inactive” each time.
For `Nc1ccccc1Cl`, the activation is 9.37% (inactive) in experiment [18] and 0.524% (inactive) in experiment [17].
Take `CC(C)(C)OOC(C)(C)C`: the Potency entry in experiment [15] and in experiment [16] was “inactive” in each case.
On to `Clc1cccc(C(Cl)(Cl)Cl)n1`, for which the Potency result in experiment [13], in [19], in [16] and in experiment [20] was “inactive” throughout. In [18], the activation is -4.18% (inactive).
Regarding `Brc1ccccc1`, the activation in [18] is 9.26% (inactive) and -0.282% (inactive); in [17] it was 1.07% (inactive) and -1.27% (inactive). For the same compound, the Potency result in experiment [19] was “inactive”.
In the case of `C[C@]12CC[C@H]3[C@@H](CCC4=CC(=O)CC[C@@]43C)[C@@H]1CC[C@@H]2O`, the Potency entry in [14] was “inactive”.
Regarding `Clc1nc(Cl)nc(Cl)n1`, the Potency entry in [15], in experiment [14] and in experiment [20] was “inactive” in each case. Also, the activation in experiment [17] is 0.499% (inactive) and 0.444% (inactive).
As to `c1ccc2c(c1)CCCC2`, the activation in experiment [18] was -2.87% (inactive). Further, the Potency entry in [19], in [14] and in experiment [20] was “inactive” throughout.
As for `ClC(Cl)(Cl)c1ccccc1`, in experiment [20], the Potency result was “inactive”.
With `S=C=Nc1cccc2ccccc12`, the Potency entry in experiment [13], in experiment [15], in experiment [19], in experiment [16] and in experiment [20] was “inactive” throughout. Besides, the activation in experiment [18] is -5.44% (inactive).
Take `Oc1ccc(Cl)cc1Cl`: the Potency result in [20] is “inactive”.
`CCCC(=O)Cl`: the Potency entry in experiment [15], in experiment [16] and in [20] was “inactive” in each case.

The values are drawn from PubChem BioAssay (NCATS).
